D2 ag-1 = activates the human D2 dopamine receptor | AID 624465 | DiscoveRx PathHunter D2 beta-arrestin, luminescence, 90 min; 100% = 57 uM dopamine signal | P14416 | actives 0.084% (n = 360,000) | activation, % (test concentration not listed); in the data active = activation above about 40%; inconclusive = between about 15% and that limit
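Agonist mode: compounds alone added to overnight-plated D2 PathHunter cells for 90 min at 37 C, with 57 uM final dopamine (EC100) defining full response. Beta-arrestin recruitment detected by chemiluminescent reagent, read after 1 h at ambient temperature.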
D2 PAM-1 = positively modulates the human D2 dopamine receptor allosterically; AID 485347; HEK293 T-REx D2, calcium flux, EC20 dopamine potentiation; potentiation, % at 10 µM; actives 0.34% (n = 340,000);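 active = potentiation over 3 SD above the plate norm, cut at about 30% in these data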
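Tetracycline-induced HEK293 T-REx cells force-coupled to calcium signalling expressed D2; compounds were pin-added after a 10 s baseline, read kinetically 180 s, then an EC20 dopamine challenge followed with a further 180 s calcium read.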
D2 ag-2 = agonists of human D2 dopamine receptor | HEK293 T-REx D2 cells, calcium flux agonist mode | actives 0.53% (n = 340,000) | P14416 | activation, % at 2 µM | AID 485358;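 active = activation over 3 SD above normal in the single-dose calcium agonist read, cut at about 30% in these data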
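In this primary screen, compounds producing a positive calcium signal within 180 s of addition to tetracycline-induced, force-coupled HEK293 Trex D2 cells are flagged; cells are dye-loaded with a no-wash calcium kit beforehand.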
D2 antag = antagonists of human D2 dopamine receptor; HEK293 TREx D2 cells, calcium flux, dopamine EC80; inhibition, % at 10 µM; actives 2% (n = 340,000); AID 485344; in the data active = inhibition above about 30%; inactive = below that, where a call was filed
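Overnight-induced (tetracycline, 30 C) HEK293 T-REx cells carrying force-coupled D2 receive a no-wash calcium dye, then compound, then EC80 dopamine at 180 s; signals are read kinetically throughout.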
D2 PAM-2 = potentiates the human D2 dopamine receptor allosterically. AID 624464. DiscoveRx D2 beta-arrestin cells, luminescence, 90 min; 100% = 57 uM dopamine signal. potentiation, % (no concentration beside the values). P14416. actives 0.23% (n = 360,000); in the data active = potentiation above about 50%; inconclusive = mostly about 30% to 49%
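PathHunter beta-arrestin assay in DiscoveRx D2 cells. Compounds were added with an EC20 of dopamine (50 nM final) for 90 min at 37 deg C. Luminescence was read 1 h after detection reagent, with 57 uM dopamine as the EC100 control.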
D3 arrestin ag = activates human D3 dopamine receptor beta-arrestin recruitment. shares compounds with D2 ag-2. DiscoveRx D3 beta-arrestin cells, luminescence, 90 min. Potency, µM (series often up to 76.9 µM), actives largely listed as activators. actives 4% (n = 2,300). AID 720506; also: nearly all actives have a fitted effect of over 70% in size
Target sequence (P35462 whole entry, looked up): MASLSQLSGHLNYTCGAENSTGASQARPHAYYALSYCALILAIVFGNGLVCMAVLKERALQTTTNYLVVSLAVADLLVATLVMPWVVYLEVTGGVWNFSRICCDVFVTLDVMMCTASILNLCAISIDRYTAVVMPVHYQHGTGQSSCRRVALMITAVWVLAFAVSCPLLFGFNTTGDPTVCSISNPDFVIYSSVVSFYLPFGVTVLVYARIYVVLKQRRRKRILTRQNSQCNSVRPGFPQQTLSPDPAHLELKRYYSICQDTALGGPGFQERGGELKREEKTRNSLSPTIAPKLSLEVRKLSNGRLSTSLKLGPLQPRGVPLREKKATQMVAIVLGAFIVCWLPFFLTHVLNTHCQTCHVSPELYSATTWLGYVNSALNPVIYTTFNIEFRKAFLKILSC
D2 ag-3 = D2 receptor agonism, beta-arrestin counterscreen. shares compounds with D2 ag-2. DiscoveRx PathHunter D2 beta-arrestin, luminescence, 90 min; response scale: percent relative to full dopamine signal. Potency, µM (top dose mostly 76.9 µM), hits mostly activators. actives 5.9% (n = 2,300). AID 720507; also: nearly all actives have a fitted effect of over 70% in size
Large screens that a line does not name were inactive (follow-up assays come after a bar, where shown). Sampled rows, rich in hits. Any-hit rate of the full collection: about 2.4%. Unless noted, calls follow the shape of the dose curve; as a rule, active = well fitted activation curve with a large enough effect; inconclusive = small, poorly fitted or top-dose-only effect; inactive = flat fitted curve, though single readings scatter.

CCOC(=O)c1cccc(OCC(O)CNCCOc2ccccc2F)c1 (stereo not given)	D2 ag-1 47, D2 ag-2 81, D2 antag 83 | D3 arrestin ag inactive | D2 ag-3 inconclusive
COc1ccc(C(OCC(O)CN(C)C2CCCCC2)c2ccc(OC)cc2)cc1 (stereo not given)	none
CC(CCc1ccccc1)NCC#N (stereo not given)	D2 ag-2 57, D2 antag 34 | D3 arrestin ag inactive | D2 ag-3 inactive
CC1(C)C2CCC(C2)C1(C)NC(=O)CNCc1cccs1 (stereo not given)	none | D3 arrestin ag inactive | D2 ag-3 inactive
O=C(NCc1ccc(Cl)cc1)c1cnc2sc(N3CCCC3)nn2c1=O	none (no result: D2 ag-1, D2 antag, D2 PAM-2)
O=C(c1ccsc1)N1CCCC(N2CCN(c3cccc(Cl)c3)CC2)C1 (stereo not given)	none
CCCN1CCc2c(sc(NC(=S)NC(=O)c3ccccc3)c2C#N)C1	D2 ag-2 76.9, D2 antag 77.6 | D3 arrestin ag inactive | D2 ag-3 inactive
Cc1ccc(C(=O)N2CCC(C(=O)c3ccc(F)cc3)CC2)cc1	none (no result: D2 PAM-1, D2 ag-2, D2 antag)
C=CCn1c(SCn2nnc3ccccc3c2=O)nnc1-c1ccc(F)cc1	none
Cc1cc(C)nc(N2CCC(C(=O)NCc3ccco3)CC2)n1	none (no result: D2 PAM-1, D2 ag-2, D2 antag)
Cc1nn(-c2ccccc2)c(Cl)c1/C=N/NC(N)=O	none
COc1ccc(C(=O)O)cc1NC(=S)NC(=O)CSc1ccc(Cl)cc1	none | D3 arrestin ag inactive | D2 ag-3 inactive
O=C(CSC1=NS(=O)(=O)c2cc(Cl)ccc2N1)NCCc1ccccc1	D2 ag-2 41.4 | D3 arrestin ag inactive | D2 ag-3 inactive
Cc1cc(=O)oc2cc(OCC(O)CN3CCc4ccccc4C3)ccc12 (stereo not given)	none (no result: D2 PAM-1, D2 ag-2, D2 antag) | D3 arrestin ag inactive | D2 ag-3 inactive
COc1ccc(NC(=O)CSc2nc(-c3ccco3)cc(C(F)(F)F)n2)cc1	none (no result: D2 ag-1, D2 antag, D2 PAM-2)
CCn1c(Cc2ccccc2)nnc1SCC(=O)NC(C)(C)C	none
CC1CCCCN1Cc1ccc(-c2nnn(CC(=O)NC3CCCCC3)n2)cc1 (stereo not given)	D2 ag-2 49.6 | D3 arrestin ag inactive | D2 ag-3 inactive
Cc1ccccc1NC(=O)CCc1c(C)nc2c(c1C)c(=O)n(C)c(=O)n2C	none (no result: D2 ag-1, D2 antag, D2 PAM-2)
CCOC(=O)N1CCC(Nc2c(NCCN3CCN(c4ccccc4F)CC3)c(=O)c2=O)CC1	D2 ag-2 42.8 | D3 arrestin ag inconclusive | D2 ag-3 inactive
Cc1ccc([N+](=O)[O-])c(OCCN2CCNCC2)c1	D2 ag-2 68, D2 antag 71 | D3 arrestin ag inconclusive | D2 ag-3 inactive
O=C1CC(N2CCOCC2)C(=O)N1Cc1ccc(N2CCCC2=O)cc1 (stereo not given)	none
COc1cc(NC(=O)c2ccc(C(=O)Nc3cc(OC)c(Cl)cc3OC)cc2)c(OC)cc1Cl	none (no result: D2 ag-1, D2 antag, D2 PAM-2)
COc1cc(/C=N/N(CCO)C2=NS(=O)(=O)c3ccccc32)cc(OC)c1OC	none
O=C(CCN1CCN(c2ccc(F)cc2)CC1)Nc1ccccc1F	D2 ag-2 35, D2 antag 65 | D3 arrestin ag inactive | D2 ag-3 inactive
CC1CCN(S(=O)(=O)c2ccc(NC(=O)CN3CCN(c4ccccc4)CC3)cc2)CC1	D2 ag-1 inconclusive, D2 ag-2 45, D2 antag 59 | D3 arrestin ag 2.2µM | D2 ag-3 inconclusive
Cc1ccccc1-c1cc(C(=O)NCC2CC2)nn1CC1CC(c2cccc([N+](=O)[O-])c2)=NO1 (stereo not given)	none | D3 arrestin ag inactive | D2 ag-3 inactive
OCCC1CN(CCCc2ccccc2)CCN1CCc1ccccc1 (stereo not given)	none
O=C1CCN(Cc2cccnc2)CCN1[C@H](CO)c1ccccc1	none
O=C(CCC(=O)c1ccccc1)NCCc1c[nH]c2ccccc12	D2 ag-2 66 | D3 arrestin ag inactive | D2 ag-3 inactive
CCOc1ccc(S(=O)(=O)NCCc2sc3nc(-c4ccc(C)cc4)nn3c2C)cc1	none (no result: D2 ag-1, D2 ag-2, D2 antag, D2 PAM-2)
O=C(O)c1ccc(CSc2nc3ccccc3c(=O)n2-c2ccccc2)cc1	D2 ag-2 58, D2 antag 48 | D3 arrestin ag inactive | D2 ag-3 inactive
O=C(NCC1CCCO1)/C(=C\c1cccc([N+](=O)[O-])c1)NC(=O)c1ccccc1 (stereo not given)	none | D3 arrestin ag inactive | D2 ag-3 inactive
CCOc1ccc(NC(C)=O)cc1N	none | D3 arrestin ag inactive | D2 ag-3 inactive
COc1ccc(OC)c(C2=NOC(C(=O)NCc3cccnc3)C2)c1 (stereo not given)	none
CC(C)(C)c1ccc(Oc2ccc(NC(=O)CCC(=O)OCC(=O)c3ccccc3)cc2)cc1	none (no result: D2 ag-1, D2 antag, D2 PAM-2)
CC(OC(=O)c1ccc(-n2cnnn2)cc1)C(=O)Nc1ccccc1F (stereo not given)	none (no result: D2 PAM-1, D2 ag-2, D2 antag)
C=CCSc1nc(C)c(CCCC)c(=O)[nH]1	none
O=C1C=C(c2ccc3ccccc3c2)C[C@@H](c2ccc(Cl)cc2)C1	none | D3 arrestin ag inactive | D2 ag-3 inactive
COc1ccc(Nc2sc(C(=O)c3ccc(Cl)cc3)c(N)c2C(=O)Nc2ccccc2OC)cc1	none | D3 arrestin ag inactive | D2 ag-3 inactive
Cc1ccc(CSCC(=O)N2CCN(Cc3ccc4c(c3)OCO4)CC2)cc1	D2 ag-2 45 | D3 arrestin ag inactive | D2 ag-3 inactive
NC(=O)COC(=O)c1c2c(nc3ccccc13)CCCCC2	none (no result: D2 PAM-1, D2 ag-2, D2 antag)
COc1ccc(-c2noc(CCC(=O)NCCN3CCN(c4ccccc4F)CC3)n2)cc1	D2 ag-2 41.1, D2 antag 64.7 | D3 arrestin ag inactive | D2 ag-3 inactive
COc1cccc(N=c2oc3cc(O)ccc3cc2C(=O)NCC2CCCO2)c1 (stereo not given)	none
COc1ccc(-c2c(-c3cc(OC)cc(OC)c3)n(C)c3ccc(-c4ccc5[nH]ccc5c4)cc23)cc1	none (no result: D2 ag-2, D2 antag) | D3 arrestin ag inactive | D2 ag-3 inactive
Cc1c(C(=O)N2CCN(c3ccccc3)CC2)oc2c(Cl)cccc12	none | D3 arrestin ag inactive | D2 ag-3 inactive
Cc1cccc(C)c1OCC(=O)N(Cc1ccc(Cl)cc1)CC1CCCO1 (stereo not given)	none (no result: D2 ag-1, D2 antag, D2 PAM-2)
COc1ccc(NC(=O)CSc2nc(-c3ccccc3)[nH]c2-c2ccccc2)cc1OC	none (no result: D2 ag-1, D2 antag, D2 PAM-2)
